# Results reported in PubChem BioAssay (Tox21).
# Values joined by “and” are separate entries in the source; they are usually repeats but may differ in a detail not shown here. Equal entries are not always repeated. Results filed as inconclusive are left out. Where a call stands in place of a potency, no number is given. Active and inactive are the calls of the source. Unless noted, calls come from the whole dose curve; as a rule, active = well fitted curve in the direction sought with a large enough effect in the repeat runs; inconclusive = weak or mixed curves; inactive = no such curve, though single readings can be large; an effect the other way counts as inactive or inconclusive.
# Key:
# [1] = qHTS assay for small molecules that induce genotoxicity in human embryonic kidney cells expressing luciferase-tagged ATAD5 (AID 651632); note: nearly all actives have a fitted effect of over 15% in size; note: potency is the fitted concentration of half-maximal effect
# Summary of the method: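 Quantitative HTS in HEK293T expressing luciferase-tagged ATAD5, whose levels rise upon DNA damage. Exposure ran 16 hr at 37C and 5% CO2, with luminescence read 30 min after Amplite addition at room temperature.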
# [2] = qHTS assay for small molecule agonists of the p53 signaling pathway - cell viability (AID 651633; calls by dose curve; note: nearly all actives have a fitted effect of over 30% in size; note: potency is the fitted concentration of half-maximal effect)
# Summary of the method: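 p53RE-bla cells were treated with compound for 16 hours at 37 C. Cytotoxicity was then measured as CellTiter-Glo luminescence after 30 min at room temperature.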
# [3] = qHTS assay for small molecule disruptors of the mitochondrial membrane potential - cell viability (AID 720634; calls by dose curve; note: nearly all actives have a fitted effect of over 20% in size; note: potency is the fitted concentration of half-maximal effect)
# Summary of the method: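 ATP-based luminescent viability readout (CellTiter-Glo, 30 min, room temperature) in HepG2 cells multiplexed with the m-MPI membrane potential dye; compound exposure lasted 1 hr at 37 C.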
# [4] = qHTS assay for small molecule disruptors of the mitochondrial membrane potential (AID 720635); note: potency is the fitted concentration of half-maximal effect
# Summary of the method: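 HepG2 cells exposed to compound 1 hr at 37C, then Mito-MPS dye 30 min. Ratio read of aggregate (540/590 nm) versus monomer (490/535 nm) fluorescence.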
# [5] = qHTS assay to test for compound auto fluorescence at 590 nm (red) in HepG2 cells (AID 720674)
# Summary of the method: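 HepG2 cells, 2,000 per well in MEM with 10% FBS, attached overnight at 37 C, then got 23 nL compound or DMSO. After 1 hr at 37 C, 5% CO2, red fluorescence was read at 540/590 nm against Rose Bengal sodium as reference.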
# [6] = qHTS assay to test for compound auto fluorescence at 535 nm (green) in HepG2 cells (AID 720675); note: potency is the fitted concentration of half-maximal effect
# [7] = qHTS assay to test for compound auto fluorescence at 460 nm (blue) in HEK293 cells (AID 720678); note: potency is the fitted concentration of half-maximal effect
# Summary of the method: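 Measured: blue fluorescence (Ex 405/Em 460 nm) of compound-treated HEK293 cells, incubated overnight at 37C with 5% CO2 and scaled to triamterene equivalents.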
# [8] = qHTS assay to test for compound auto fluorescence at 590 nm (red) in HEK293 cells (AID 720679)
# Summary of the method: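 Using HEK293 cells at 2,000 per well, the screen added 23 nL of each compound after cell attachment and incubated overnight (37C, 5% CO2). The plate reader then captured red-label fluorescence, Ex/Em 540/590nm.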
# [9] = qHTS assay for small molecules that induce genotoxicity in human embryonic kidney cells expressing luciferase-tagged ATAD5 - cell viability (AID 651634; calls by dose curve; note: nearly all actives have a fitted effect of over 25% in size; note: potency is the fitted concentration of half-maximal effect)
# Summary of the method: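 After 15.5 hr incubation with compound at 37C, 5% CO2, HEK293T ATAD5-luciferase cells received CellTiter-Fluor reagent; fluorescence intensity was quantified following 30 min at 37C.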
# Tags give direction and shape of the fitted curve or compound fluorescence and quenching.
Structure (SMILES),Potency [1],Potency [2],Potency [3],Potency [4],outcome [5],Potency [6],Potency [7],outcome [8],Potency [9]
SC1CCCCC1,inactive,inactive,inactive,50.5 µM (active),inactive,inactive,inactive,inactive,–
CC(C)(C)c1ccc2c(S(=O)(=O)O)c(C(C)(C)C)ccc2c1,inactive,inactive,inactive,–,inactive,inactive,inactive,inactive,inactive
COc1cccc2c1[C@@H]1CN(CCCCn3c(=O)[nH]c4c(sc5ncc(-c6ccccc6)nc54)c3=O)C[C@@H]1CO2,inactive,29.8 µM (active),inactive,13.3 µM (active),–,inactive,inactive,inactive,26.6 µM (active)
CN(C)CCOc1ccc(/C(=C(/CCCl)c2ccccc2)c2ccccc2)cc1,inactive,57.2 µM (active),inactive,–,–,inactive,inactive,inactive,inactive
C[C@@H]1C(=O)NC2=Nc3cccc(Cl)c3CN21,inactive,inactive,inactive,–,inactive,–,inactive,inactive,–
CN1CC[C@H](c2c(O)cc(O)c3c(=O)cc(-c4ccccc4Cl)oc23)[C@H](O)C1,inactive,inactive,inactive,–,inactive,inactive,inactive,inactive,inactive
CCC(C)(C)c1ccc(CC(C)CN2C[C@@H](C)O[C@@H](C)C2)cc1 (some centres undefined),inactive,26.6 µM (active),inactive,23.7 µM (active),inactive,inactive,inactive,inactive,–
Cc1cc(N)c2ccccc2[n+]1CCCCCCCCCC[n+]1c(C)cc(N)c2ccccc21,inactive,inactive,inactive,inactive,inactive,inactive,inactive,inactive,inactive
c1ccc2occc2c1,inactive,inactive,inactive,–,inactive,inactive,inactive,inactive,inactive
O=C(CCCCCCCCc1cccnc1)N1CCC(C=C(c2ccccc2)c2ccccc2)CC1,inactive,24.3 µM (active),19.3 µM (active),24.3 µM (active),inactive,inactive,inactive,inactive,61.1 µM (active)
CCCCCCCCCCCCN1CCCC1=O,inactive,61.1 µM (active),inactive,68.6 µM (active),inactive,inactive,inactive,inactive,–
COc1c(Br)cc(Br)c(C)c1Br,inactive,inactive,inactive,–,inactive,inactive,inactive,inactive,inactive
C/C(=C(/CCO)SSCC1CCCO1)N(C=O)Cc1cnc(C)nc1N (centres undefined),inactive,inactive,inactive,inactive,inactive,inactive,inactive,inactive,inactive
CC(=O)N[C@@H](C=O)[C@H](O)[C@H](O)[C@@H](O)CO,inactive,inactive,inactive,–,inactive,inactive,inactive,inactive,inactive
C=C1C(CCl)(CCl)C2(Cl)C(Cl)C(Cl)C1(Cl)C2(Cl)Cl (centres undefined),inactive,10.6 µM (active) and 60.4 µM (active),inactive,3.76 µM (active) and 4.28 µM (active),inactive,–,inactive,inactive,–
CCCn1c(=O)[nH]c(=O)c2[nH]cnc21,inactive,inactive,–,inactive,inactive,–,inactive,inactive,inactive
CC(C)c1ccc2sc3ccccc3c(=O)c2c1,4.33 µM (active),inactive,–,48.6 µM (active),inactive,inactive,–,inactive,inactive
CN(C/C=C/c1ccccc1)Cc1cccc2ccccc12,inactive,inactive,inactive,inactive,inactive,inactive,inactive,inactive,inactive
Cc1cc(F)ccc1-c1cc(N2CC[C@@H](O)[C@H]2CO)ncc1N(C)C(=O)C(C)(C)c1cc(C(F)(F)F)cc(C(F)(F)F)c1,inactive,19 µM (active),–,21.4 µM (active),inactive,inactive,inactive,inactive,–

Structure (SMILES),Potency [1],Potency [2],Potency [3],Potency [4],outcome [5],Potency [6],Potency [7],outcome [8],Potency [9]
CNCCC=C1c2ccccc2CCc2ccccc21,–,inactive,–,–,–,inactive,inactive,inactive,–
N[C@@H](Cc1ccc(O)c(O)c1)C(=O)O,inactive,–,inactive,–,inactive,inactive,inactive,inactive,inactive
c1ccc2cc3c4ccccc4c4ccccc4c3cc2c1,–,inactive,–,–,inactive,inactive,inactive,inactive,inactive
CN1CCN(CCCN2c3ccccc3Sc3ccc(Cl)cc32)CC1,inactive,29.8 µM (active),–,–,–,inactive,inactive,inactive,–
CON=C1C[C@]2(C[C@@H]3C[C@@H](C/C=C(\C)C[C@@H](C)/C=C/C=C4\CO[C@@H]5[C@H](O)C(C)=C[C@@H](C(=O)O3)[C@]45O)O2)O[C@H](/C(C)=C/C(C)C)[C@H]1C,inactive,–,inactive,13.3 µM (active),–,inactive,inactive,inactive,11.9 µM (active) and 8.41 µM (active)
CN[C@H]1CC[C@@H](c2ccc(Cl)c(Cl)c2)c2ccc(S(N)(=O)=O)cc21,inactive,–,inactive,8.63 µM (active),inactive,inactive,inactive,inactive,–
CC(Cc1ccc(O)c(O)c1)C(C)Cc1ccc(O)c(O)c1 (centres undefined),inactive,–,inactive,13.7 µM (active),inactive,inactive,inactive,inactive,inactive
O=C1c2ccccc2-c2n[nH]c3cccc1c23,inactive,–,inactive,0.784 µM (active),inactive,inactive,12.6 µM [fluorescent] (active),inactive,inactive
CCCCCCCC[N+](C)(C)CCCCCCCC,inactive,–,inactive,21.1 µM (active) and 23.7 µM (active),inactive,inactive,inactive,inactive,inactive
CCCCC/C=C\C=C\C(=O)OCC,inactive,–,inactive,71.5 µM (active),inactive,inactive,inactive,inactive,inactive
CCCCCCCCCCCCCCCCCCNC(=O)OC1CCN(C(=O)OC[C@H](COC(=O)N(Cc2cccc[n+]2CC)C(=O)c2ccccc2OC)OC)CC1,inactive,26.6 µM (active),–,–,inactive,inactive,inactive,inactive,–
CCN1\C(=C/C=C/C=C/c2sc3ccccc3[n+]2CC)Sc2ccccc21,inactive,–,inactive,33.5 nM (active) and 266 nM (active),inactive,inactive,inactive,inactive,23.7 µM (active) and 26.6 µM (active)
COc1ccc2ccccc2c1,–,–,–,–,inactive,inactive,inactive,inactive,–
CCCCC[C@H](O)/C=C/[C@@H]1[C@@H](C/C=C\CCCC(=O)O)[C@@H](O)C[C@H]1O,inactive,–,inactive,inactive,inactive,–,inactive,inactive,inactive
Clc1nc(C(Cl)(Cl)Cl)c(Cl)c(Cl)c1Cl,–,61.1 µM (active),inactive,–,inactive,inactive,inactive,inactive,–
CN1CCN(c2ccccc2/C=C2\SCCN(c3ccc(Cl)c(Cl)c3)C2=O)CC1,–,–,–,–,inactive,inactive,inactive,inactive,inactive
CC(=O)[C@]1(O)Cc2c(O)c3c(c(O)c2[C@@H](O[C@H]2C[C@H](N)[C@H](O)[C@H](C)O2)C1)C(=O)c1ccccc1C3=O,–,–,inactive,5.55 µM (active),inactive,12.6 µM (active),inactive,inactive,15 µM (active)
CCCCCCCC/C=C\CCCCCCCC(=O)N(CCO)CCO,inactive,–,inactive,–,inactive,inactive,inactive,inactive,inactive
N#Cc1nc(Cl)c(Cl)c(Cl)c1Cl,4.86 µM (active),10.9 µM (active),–,–,inactive,inactive,inactive,inactive,–

Structure (SMILES),Potency [1],Potency [2],Potency [3],Potency [4],outcome [5],Potency [6],Potency [7],outcome [8],Potency [9]
CN(C[C@@H](CC[N+]12CCC(C3CCCCC3)(CC1)CC2)c1ccc(Cl)c(Cl)c1)C(=O)c1cc(C(F)(F)F)cc(C(F)(F)F)c1,inactive,27.3 µM (active),–,–,inactive,inactive,inactive,inactive,–
CCCCCCCCCC[N+](C)(CCCCCCCCCC)CCC[Si](OC)(OC)OC,–,48.6 µM (active),54.5 µM (active),–,inactive,inactive,inactive,inactive,48.6 µM (active)
CO[C@H]1C[C@@H]2CC[C@@H](C)[C@@](O)(O2)C(=O)C(=O)N2CCCC[C@H]2C(=O)O[C@H]([C@H](C)C[C@@H]2CC[C@@H](O)[C@H](OC)C2)CC(=O)[C@H](C)C=C(C)[C@@H](O)[C@@H](OC)C(=O)[C@H](C)C[C@H](C)/C=C/C=CC=C1C,–,21.1 µM (active) and 23.7 µM (active),inactive,17.6 µM (active) and 19.7 µM (active),inactive,inactive,inactive,inactive,29.8 µM (active) and 26.6 µM (active)
CS(=O)(=O)c1ccc([C@@H](CC2CCCC2)C(=O)Nc2cnccn2)cc1Cl,–,–,34.4 µM (active),61.1 µM (active),inactive,inactive,inactive,inactive,–
NC(N)=NCCCCN=C(N)N,–,inactive,inactive,inactive,inactive,inactive,inactive,inactive,inactive
C=CC(N)CCC(=O)O (centres undefined),inactive,–,inactive,–,inactive,inactive,inactive,inactive,inactive
CCN(CC)CC#CCOC(=O)C(O)(c1ccccc1)C1CCCCC1 (centres undefined),–,–,–,–,inactive,inactive,inactive,inactive,inactive
Nc1ccc(N)c([N+](=O)[O-])c1,–,–,–,1.09 µM (active),inactive,inactive,inactive,inactive,–
CCCCCCCC1CCC(=O)O1 (centres undefined),–,–,–,–,inactive,inactive,inactive,inactive,–
O=C(Nc1ccccc1)c1cc(Cl)ccc1O,–,17.2 µM (active),1.93 µM (active),0.386 µM (active),inactive,inactive,inactive,inactive,–
O=C(CCN1CCC(c2ccccc2)C1)c1ccc2c(c1)OCCO2 (centres undefined),–,–,inactive,inactive,inactive,inactive,inactive,inactive,inactive
CC1=C(/C=C/C(C)=C/C=C/C(C)=C\C(=O)O)C(C)(C)CCC1,inactive,–,inactive,61.3 µM (active),inactive,–,inactive,inactive,–
Nc1c(CC(=O)O)cccc1C(=O)c1ccccc1,–,inactive,inactive,inactive,inactive,inactive,inactive,inactive,inactive
C(=C\c1ccncc1)/c1ccccc1,–,–,inactive,3.76 µM (active) and 10.6 µM (active),–,inactive,inactive,inactive,inactive
CC(=O)N(C)C,–,–,–,–,inactive,inactive,inactive,inactive,–
COc1cccc(-c2ccc(/C=C\CN3CCCCCC3)cc2Cl)c1,inactive,–,inactive,–,inactive,inactive,inactive,inactive,inactive
C=CCc1cc(S(=O)(=O)c2ccc(O)c(CC=C)c2)ccc1O,inactive,–,inactive,27.3 µM (active),inactive,inactive,inactive,inactive,inactive
CC(O)(c1ccc(Cl)cc1)c1ccc(Cl)cc1,inactive,–,–,27.3 µM (active),inactive,inactive,inactive,inactive,inactive
